# Measured values taken from PubChem BioAssay (Tox21).
# Several values for one entry are separate records, joined by “and”; a condition that tells them apart may be missing. Identical values can stand only once. A number with no mark means an inactive call. Records with an inconclusive call do not appear. Where a call stands in place of a potency, no number is given. Activity calls are given as the source filed them. Unless noted, calls follow the shape of the full dose curve.
# What was measured:
# [1] = biological target: Gonadotropin-releasing hormone receptor (Homo sapiens) (UniProt P30968); assay: Human gonadotropin-releasing hormone receptor (GnRHR) small molecule agonists, calcium flux assay in GnRHR-HEK293 cells (AID 1920063); also: nearly all actives have a fitted effect of over 35% in size; also: potency is read from the fitted curve at half-maximal effect
# Chain of Gonadotropin-releasing hormone receptor (Homo sapiens) (P30968 whole entry, looked up): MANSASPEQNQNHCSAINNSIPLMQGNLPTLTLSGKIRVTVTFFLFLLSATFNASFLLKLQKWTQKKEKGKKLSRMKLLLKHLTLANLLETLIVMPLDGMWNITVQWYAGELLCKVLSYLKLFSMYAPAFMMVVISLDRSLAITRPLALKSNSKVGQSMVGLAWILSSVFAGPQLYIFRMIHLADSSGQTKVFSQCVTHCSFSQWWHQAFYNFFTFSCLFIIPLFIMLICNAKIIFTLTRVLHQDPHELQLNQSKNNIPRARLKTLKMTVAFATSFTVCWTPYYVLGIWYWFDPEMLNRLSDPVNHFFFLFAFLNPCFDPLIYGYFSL
# Procedure, shortened: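 Tox21-format agonist screen using human GnRHR-expressing HEK293 cells and a fluorescent calcium dye; kinetic 3-min fluorescence reading after compound addition, 15-point concentration series run in triplicate.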
# [2] = biological target: KiSS-1 receptor (Homo sapiens) (UniProt Q969F8); assay: Human kisspeptin (KISS1R) small molecule agonists, calcium flux assay in KISS1R-HEK293 cells (AID 1920064; active = well fitted curve in the direction sought with a large enough effect in the repeat runs; an effect the other way counts as inactive or inconclusive; also: potency is read from the fitted curve at half-maximal effect)
# Chain of KiSS-1 receptor (Homo sapiens) (Q969F8 whole entry, looked up): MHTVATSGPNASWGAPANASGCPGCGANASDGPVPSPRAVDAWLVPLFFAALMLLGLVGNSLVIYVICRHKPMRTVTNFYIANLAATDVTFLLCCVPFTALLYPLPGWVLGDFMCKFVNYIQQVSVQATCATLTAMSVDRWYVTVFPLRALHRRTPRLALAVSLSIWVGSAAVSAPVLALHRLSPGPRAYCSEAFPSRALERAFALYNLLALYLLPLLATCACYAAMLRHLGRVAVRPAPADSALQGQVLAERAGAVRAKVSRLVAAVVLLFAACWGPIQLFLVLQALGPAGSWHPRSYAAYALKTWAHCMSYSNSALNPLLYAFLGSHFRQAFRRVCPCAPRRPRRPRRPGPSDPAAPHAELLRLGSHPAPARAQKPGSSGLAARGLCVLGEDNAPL
# Procedure, shortened: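 Intracellular calcium mobilization in KISS1R-HEK293 cells was recorded by fluorescence (Ex/Em 480/540) for 3 min following compound addition to cells pre-loaded 1 h with calcium dye.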
# [3] = G protein-coupled receptor (GPCR) small molecule agonists, calcium flux assay: HEK293 wild type cell line counter screen (AID 1920065); also: potency is read from the fitted curve at half-maximal effect
# Procedure, shortened: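 In this agonist-mode screen, ATP is the positive control and DMSO the vehicle. Cells grow 18 h before a 1 h dye incubation at 37 C; signal is taken at Ex/Em 480/540 over 3 min.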
# [4] = p53 small molecule agonists, cell-based qHTS assay with human liver microsomes (AID 1963577);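 also: p53 response element beta-lactamase reporter cells with liver microsomes plus NADPH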
# Procedure, shortened: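 HLM-supplemented p53RE-bla reporter assay: 16 h compound exposure at 37 C, microsomes and NADPH each 0.5 mg/mL final, read by fluorescence intensity.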
# [5] = p53 small molecule agonists, cell-based qHTS assay with rat liver microsomes (AID 1963578)
# Procedure, shortened: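 Quantitative HTS of the Tox21 10K library: p53RE-bla cells, rat liver microsomes plus NADPH at 0.5 mg/mL final each, 16 h at 37 C, beta-lactamase fluorescence detection.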
# [6] = p53 small molecule agonists, cell-based qHTS assay with human liver microsomes: qHTS cell viability counter screen (AID 1963579); also: nearly all actives have a fitted effect of over 45% in size
# Procedure, shortened: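 Viability of p53RE-bla cells is measured as CellTiter-Glo luminescence following a 16 h, 37 C incubation with compound, liver microsomes from human donors and NADPH.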
# [7] = p53 small molecule agonists, cell-based qHTS assay with rat liver microsomes: qHTS cell viability counter screen (AID 1963580); also: nearly all actives have a fitted effect of over 45% in size
# Procedure, shortened: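 p53RE-bla HCT-116 cells (4,000/well) rested 5 h at 37 C, then given Tox21 compounds in DMSO with rat liver microsomes (0.5 mg/mL final) plus NADPH (0.5 mg/mL final) for 16 h at 37 C. Viability read by CellTiter-Glo luminescence after 30 min at room temperature.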
# [8] = p53 small molecule agonists, cell-based qHTS assay: qHTS cell viability counter screen (AID 1963581); also: nearly all actives have a fitted effect of over 45% in size
# Procedure, shortened: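 Compounds are pinned onto HCT-116 p53RE-bla cells and left 16 h at 37 C. Following the reporter FRET read, ATP is quantified by CellTiter-Glo luminescence after 30 min at room temperature.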
# [9] = p53 small molecule agonists, cell-based qHTS assay (AID 1963582; active = well fitted activation curve with a large enough effect in the signal ratio in the repeat runs, not every such curve was filed as active; the % refers to the signal ratio)
# Procedure, shortened: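 Agonist activity was scored from beta-lactamase FRET fluorescence in p53RE-bla cells treated 16 h at 37 C with compounds in DMSO, substrate incubation being 2 h at room temperature.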
# [10] = biological target: 5-hydroxytryptamine receptor 2A (Homo sapiens) (UniProt P28223); assay: 5-hydroxytryptamine receptor 2A (HTR2A) small molecule agonists, cell-based qHTS assay (AID 1963587); also: nearly all actives have a fitted effect of over 30% in size; also: potency is read from the fitted curve at half-maximal effect
# Chain of 5-hydroxytryptamine receptor 2A (Homo sapiens) (P28223 whole entry, looked up): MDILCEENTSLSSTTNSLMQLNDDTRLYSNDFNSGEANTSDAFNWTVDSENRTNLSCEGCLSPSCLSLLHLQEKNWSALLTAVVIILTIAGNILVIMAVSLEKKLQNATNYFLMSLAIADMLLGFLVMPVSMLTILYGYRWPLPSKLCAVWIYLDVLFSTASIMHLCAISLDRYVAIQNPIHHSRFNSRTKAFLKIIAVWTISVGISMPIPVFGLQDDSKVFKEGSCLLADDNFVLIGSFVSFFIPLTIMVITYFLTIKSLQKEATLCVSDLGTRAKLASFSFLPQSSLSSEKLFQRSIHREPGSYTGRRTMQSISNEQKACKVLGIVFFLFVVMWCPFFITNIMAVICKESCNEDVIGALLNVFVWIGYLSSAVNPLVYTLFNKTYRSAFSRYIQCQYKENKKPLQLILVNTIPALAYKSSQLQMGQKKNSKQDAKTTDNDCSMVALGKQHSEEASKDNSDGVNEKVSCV
# Procedure, shortened: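 HTR2A-CHO cells, plated 18 h at 37 C/5% CO2, dye-loaded 1 h at 37 C; compounds in DMSO added by pin tool (agonist mode). Intracellular calcium flux read as kinetic fluorescence on FDSS over 2 min at 1 s intervals.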
# [11] = biological target: Muscarinic acetylcholine receptor M1 (Homo sapiens) (UniProt P11229); assay: Cholinergic receptor muscarinic 1 (CHRM1) small molecule antagonists, cell-based qHTS assay (AID 1963588); also: nearly all actives have a fitted effect of over 40% in size
# Chain of Muscarinic acetylcholine receptor M1 (Homo sapiens) (P11229 whole entry, looked up): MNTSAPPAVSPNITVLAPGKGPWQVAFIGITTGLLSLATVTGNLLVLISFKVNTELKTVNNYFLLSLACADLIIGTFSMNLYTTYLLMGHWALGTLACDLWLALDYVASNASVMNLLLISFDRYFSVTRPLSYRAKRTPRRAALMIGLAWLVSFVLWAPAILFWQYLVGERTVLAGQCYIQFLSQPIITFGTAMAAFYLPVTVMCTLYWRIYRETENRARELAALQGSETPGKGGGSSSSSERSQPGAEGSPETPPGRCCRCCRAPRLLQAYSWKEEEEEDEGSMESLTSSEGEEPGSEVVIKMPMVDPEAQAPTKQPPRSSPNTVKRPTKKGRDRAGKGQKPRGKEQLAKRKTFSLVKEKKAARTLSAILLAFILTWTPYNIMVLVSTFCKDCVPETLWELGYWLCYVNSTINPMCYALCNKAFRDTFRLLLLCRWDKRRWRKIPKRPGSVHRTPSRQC
# Procedure, shortened: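 CHRM1-CHO calcium-flux assay, antagonist mode. Cells were seeded 18 h, dye-loaded 1 h at 37 C and given compound for 5 min at RT, then acetylcholine was added at 50nM. FDSS fluorescence was read 3 min; 15 concentrations, three runs.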
# [12] = biological target: Muscarinic acetylcholine receptor M1 (Homo sapiens) (UniProt P11229); assay: Cholinergic receptor muscarinic 1 (CHRM1) small molecule agonists, cell-based qHTS assay (AID 1963589); also: nearly all actives have a fitted effect of over 35% in size; also: potency is read from the fitted curve at half-maximal effect
# Procedure, shortened: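 Stable CHRM1-CHO cells (human receptor) were incubated 18 h, dye-loaded for 1 h at 37 C and exposed to test compounds for agonist activity, with calcium-dependent fluorescence followed kinetically.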
# [13] = cAMP Responsive Elements (CRE) small molecule agonists, cell-based qHTS assay (AID 1963590)
# Procedure, shortened: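 FRET-based beta-lactamase readout (LiveBLAzer B/G, 2 h RT) quantified CRE activation in HEK 293T CRE-bla cells after 3 h treatment with DMSO-dissolved compounds.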
# [14] = cAMP Responsive Elements (CRE) small molecule antagonists, cell-based qHTS assay (AID 1963591; active = well fitted inhibition curve with a large enough effect in the signal ratio in the repeat runs, not every such curve was filed as active; the % refers to the signal ratio)
# Procedure, shortened: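 qHTS in CRE-bla HEK 293T cells: compound in DMSO, then 0.25 uM NKH477 (final), 3 h at 37 °C/5% CO2; beta-lactamase FRET read-out after 2 h substrate incubation.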
# [15] = biological target: Beta-2 adrenergic receptor (Homo sapiens) (UniProt P07550); assay: Adrenergic beta2 receptor (ADRB2) small molecule antagonists, cell-based qHTS assay (AID 1963592); also: nearly all actives have a fitted effect of over 50% in size; also: potency is read from the fitted curve at half-maximal effect; as to activity change, negative = inhibition: series mostly up to about 92 µM
# Chain of Beta-2 adrenergic receptor (Homo sapiens) (P07550 whole entry, looked up): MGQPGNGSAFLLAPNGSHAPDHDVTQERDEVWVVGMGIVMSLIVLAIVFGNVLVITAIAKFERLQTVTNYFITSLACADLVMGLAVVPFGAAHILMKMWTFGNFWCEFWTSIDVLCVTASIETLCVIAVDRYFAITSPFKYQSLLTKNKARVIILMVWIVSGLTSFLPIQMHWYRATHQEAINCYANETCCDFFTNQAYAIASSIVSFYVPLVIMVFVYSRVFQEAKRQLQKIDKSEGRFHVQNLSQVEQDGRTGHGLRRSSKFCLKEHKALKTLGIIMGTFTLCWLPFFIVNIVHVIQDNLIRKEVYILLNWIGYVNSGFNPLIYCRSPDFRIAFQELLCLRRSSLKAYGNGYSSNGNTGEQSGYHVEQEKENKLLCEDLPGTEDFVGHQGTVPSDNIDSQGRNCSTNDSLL
# Procedure, shortened: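 Cells (CHO, stable ADRB2 overexpression) incubated 18-20hr at 37C; compounds added from DMSO; agonist mix (1nM isoproterenol, 100uM IBMX, 25uM Ro-20-1724) added; 0.5hr RT; d2-cAMP and anti-cAMP-cryptate added; 1hr RT; 665/615 nm read.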
# [16] = biological target: D(2) dopamine receptor (Homo sapiens) (UniProt P14416); assay: Dopamine D2 receptor (DRD2) small molecule agonists, cell-based qHTS assay (AID 1963594); also: nearly all actives have a fitted effect of over 35% in size
# Chain of D(2) dopamine receptor (Homo sapiens) (P14416 whole entry, looked up): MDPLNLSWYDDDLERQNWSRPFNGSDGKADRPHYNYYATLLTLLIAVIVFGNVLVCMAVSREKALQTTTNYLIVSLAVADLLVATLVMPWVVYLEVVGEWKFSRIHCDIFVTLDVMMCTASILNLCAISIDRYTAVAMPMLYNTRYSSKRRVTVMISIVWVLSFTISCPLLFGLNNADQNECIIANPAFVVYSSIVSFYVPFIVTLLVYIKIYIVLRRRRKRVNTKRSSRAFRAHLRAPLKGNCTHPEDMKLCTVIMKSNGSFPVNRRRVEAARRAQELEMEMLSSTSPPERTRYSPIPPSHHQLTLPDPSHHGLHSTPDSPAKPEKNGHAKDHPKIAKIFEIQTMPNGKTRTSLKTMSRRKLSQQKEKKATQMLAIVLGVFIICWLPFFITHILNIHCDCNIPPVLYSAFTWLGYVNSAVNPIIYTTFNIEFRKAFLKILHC
# Procedure, shortened: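 HEK293 cells stably expressing DRD2 were cultured 24 h at 37 C, then given Ro20-1724 (0.1 mM final) and compounds for 10 min at room temperature. NKH477 (200nM) was then added for 30 min. cAMP was read by HTRF.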
# [17] = biological target: D(2) dopamine receptor (Homo sapiens) (UniProt P14416); assay: Dopamine D2 receptor (DRD2) small molecule antagonists, cell-based qHTS assay (AID 1963595; active = well fitted inhibition curve with a large enough effect in the signal ratio in the repeat runs, with a control signal flat; the % refers to the signal ratio)
# Procedure, shortened: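 Antagonist mode in DRD2-HEK293 cells: after compound addition with 0.1 mM Ro20-1724, cells received quinpirole (12 nM) and NKH477 (200 nM) for 30 min at room temperature; HTRF cAMP read after 1 h detection.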
# [18] = biological target: 5-hydroxytryptamine receptor 2A (Homo sapiens) (UniProt P28223); assay: 5-hydroxytryptamine receptor 2A (HTR2A) small molecule antagonists, cell-based qHTS assay (AID 1963586); also: nearly all actives have a fitted effect of over 45% in size; also: potency is read from the fitted curve at half-maximal effect
# Procedure, shortened: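 Antagonist-mode intracellular calcium assay: DOI (4 nM) added after 5 min compound pre-incubation at room temperature to dye-loaded HTR2A-CHO cells. Fluorescence followed for 3 min, sampled every second.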
# [19] = biological target: Beta-2 adrenergic receptor (Homo sapiens) (UniProt P07550); assay: Adrenergic beta2 receptor (ADRB2) small molecule agonists, cell-based qHTS assay (AID 1963593);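 also: CHO cells stably overexpressing human ADRB2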
# Procedure, shortened: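 CHO cells stably over-expressing ADRB2 were plated overnight at 37C, then dosed with compounds plus a stimulation mix containing 100uM IBMX and 25uM Ro-20-1724 for 0.5hr at room temperature. cAMP was measured by HTRF competition, 1hr.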
# [20] = Nuclear factor erythroid 2-related factor 2/antioxidant responsive element (Nrf2/ARE) small molecule agonists: qHTS cell viability counter screen in human keratinocytes (AID 1919968; active = well fitted curve in the direction sought with a large enough effect in the repeat runs; an effect the other way counts as inactive or inconclusive; also: nearly all actives have a fitted effect of over 55% in size)
# Procedure, shortened: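 Viability counter-screen: KeratinoSens reporter cells, DMSO-delivered compounds, 23 h at 37 C, CellTiter-Fluor fluorescence.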
compound,measurement,setting,value
Cc1cc([N+](=O)[O-])ccc1N,Potency,[1],inactive
same,Potency,[2],inactive
same,Potency,[3],inactive
same,Potency,[4],inactive
same,Potency,[5],inactive
same,Potency,[6],inactive
same,Potency,[7],inactive
same,Potency,[8],inactive
same,Potency,[9],inactive
same,Potency,[10],inactive
same,Potency,[11],inactive
same,Potency,[12],inactive
same,Potency,[13],inactive
same,Potency,[14],inactive
same,Potency,[15],inactive
same,Potency,[16],inactive
same,Potency,[17],inactive
O=C1c2ccccc2C(=O)c2c1ccc(O)c2O,Potency,[1],inactive
same,Potency,[2],inactive
same,Potency,[3],inactive
same,Potency,[4],inactive
same,Potency,[5],inactive
same,Potency,[6],inactive
same,Potency,[7],inactive
same,Potency,[8],inactive
same,Potency,[9],inactive
same,Potency,[18],inactive
same,Potency,[10],inactive
same,Potency,[11],inactive
same,Potency,[12],inactive
same,Potency,[13],inactive
same,Potency,[15],inactive
same,Potency,[19],inactive
same,Potency,[16],inactive
CCCCN(CCCC)CC(O)c1cc(Cl)cc2c1-c1ccc(Cl)cc1/C2=C/c1ccc(Cl)cc1 (centres undefined),Potency,[1],inactive
same,Potency,[2],inactive
same,Potency,[3],inactive
same,Potency,[4],inactive
same,Potency,[5],inactive
same,Potency,[6],inactive
same,Potency,[7],inactive
same,Potency,[8],inactive
same,Potency,[9],inactive
same,Potency,[18],inactive
same,Potency,[10],inactive
same,Potency,[11],inactive
same,Potency,[12],inactive
same,Potency,[16],inactive
same,Potency,[17],inactive
C1=CC2C3C=CC(C3)C2C1 (centres undefined),Potency,[20],inactive
same,Potency,[3],inactive
same,Potency,[5],inactive
same,Potency,[10],54 µM (active)
same,Potency,[11],inactive
same,Potency,[13],inactive
same,Potency,[14],inactive
same,Potency,[15],inactive
COc1cc2nc(N3CCN(C(=O)C4COc5ccccc5O4)CC3)nc(N)c2cc1OC (centres undefined),Potency,[1],inactive
same,Potency,[2],inactive
same,Potency,[3],inactive
same,Potency,[4],inactive
same,Potency,[5],inactive
same,Potency,[6],inactive
same,Potency,[7],inactive
same,Potency,[8],inactive
same,Potency,[9],inactive
same,Potency,[13],inactive
same,Potency,[15],26.6 µM (active)
same,Potency,[17],inactive
C=CCN1C[C@H](C(=O)N(CCCN(C)C)C(=O)NCC)C[C@@H]2c3cccc4[nH]cc(c34)C[C@H]21,Potency,[1],inactive
same,Potency,[2],inactive
same,Potency,[3],inactive
same,Potency,[4],inactive
same,Potency,[5],inactive
same,Potency,[6],inactive
same,Potency,[7],inactive
same,Potency,[8],inactive
same,Potency,[9],inactive
same,Potency,[18],0.0006 µM (active)
same,Potency,[10],0.0019 µM (active)
same,Potency,[12],inactive
same,Potency,[13],inactive
same,Potency,[15],inactive
same,Potency,[19],inactive
same,Potency,[17],inactive
Cc1cc2nc3c(=O)[nH]c(=O)nc-3n(C[C@H](O)[C@H](O)[C@H](O)CO)c2cc1C,Potency,[1],17.2 µM (active) and 11.4 µM (active) and 8.27 µM (active)
same,Potency,[2],24.3 µM (active) and 22.8 µM (active)
same,Potency,[3],38.5 µM (active) and 32.2 µM (active) and 9.28 µM (active)
same,activation,[4],-6.49% [at 13.5 µM]
same,activation,[5],-5.55% [at 13.6 µM]
same,Potency,[6],inactive
same,Potency,[7],inactive
same,Potency,[8],inactive
same,Potency,[9],inactive
same,Potency,[10],6.1 µM (active) and 16.1 µM (active) and 11.7 µM (active)
same,Potency,[11],inactive
same,Potency,[12],24.3 µM (active) and 20.3 µM (active) and 11.7 µM (active)
same,"activity change, negative = inhibition",[15],-10.6% [at 19 µM]
same,activation,[19],1.44% [at 19 µM]
